In PubChem BioAssay (NCI):
About 79,000 compounds went through this panel and 15% of them were active in at least one assay; those are over-represented in the sample as a whole. Calls of active or inactive are those of the source. No stated cut-off is given here; in the data, active means growth inhibition above about 70%; inactive means the rest.

Key:
[1] = NCI Yeast Anticancer Drug Screen. Data for the mec2-1 strain (AID 157); details: S. cerevisiae mec2-1 strain, hits give high values
How it was run: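 Using mec2-1 yeast: add compound, measure growth, express inhibition versus vehicle-treated cultures.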

[2] = NCI Yeast Anticancer Drug Screen. Data for the rad14 strain (AID 159);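 further: 0% = growth of vehicle-treated control cultures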; details: S. cerevisiae rad14 strain growth inhibition, hits give high values
How it was run: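 DNA repair-defective yeast, compound-exposed; % growth inhibition derived by comparison with vehicle-treated controls.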

[3] = NCI Yeast Anticancer Drug Screen. Data for the sgs1 mgt1 strain (AID 161);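 further: 0% = growth of cultures given vehicle only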; details: S. cerevisiae sgs1 mgt1 strain, hits give high values
How it was run: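 Growth of a repair-deficient yeast mutant was monitored after compound treatment and expressed as inhibition relative to vehicle-treated cultures.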

[4] = NCI Yeast Anticancer Drug Screen. Data for the CLN2oe strain (AID 163);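 further: 0% = growth of vehicle-only control cultures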; details: S. cerevisiae CLN2oe strain, hits give high values
How it was run: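 Whole-cell yeast growth assay. A strain engineered for altered cell-cycle control received compound, and inhibition relative to vehicle-treated cultures was recorded.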

[5] = NCI Yeast Anticancer Drug Screen. Data for the cln2 rad14 strain (AID 165);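 further: 0% = growth equal to vehicle treated cultures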; details: S. cerevisiae cln2 rad14 strain, hits give high values
How it was run: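 Yeast strain cln2 rad14, bearing defects in cell cycle control and DNA repair, serves as the test system; values reflect growth inhibition compared with vehicle.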

[6] = NCI Yeast Anticancer Drug Screen. Data for the bub3 strain (AID 167); details: S. cerevisiae bub3 mutant strain, hits give high values
How it was run: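 In this screen, a yeast mutant lacking normal mitotic checkpoint function is challenged with compound. Relative growth versus vehicle gives the inhibition value.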

[7] = NCI Yeast Anticancer Drug Screen. Data for the wt2 strain (AID 169);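 further: 0% = growth of vehicle-treated yeast cultures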; details: S. cerevisiae wt2 strain growth inhibition, hits give high values
How it was run: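 Treated yeast vs. vehicle-treated yeast: growth inhibition determined.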

[8] = NCI Yeast Anticancer Drug Screen. Data for the mlh1 strain (AID 171);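 further: 0% = growth of vehicle-treated control cultures of the same strain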; details: S. cerevisiae mlh1 strain growth inhibition, hits give high values
How it was run: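 A yeast strain with a defined genetic lesion serves as the test organism. Cultures receive compound or vehicle, and growth is measured.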

[9] = NCI Yeast Anticancer Drug Screen. Data for the sgs1 strain (AID 173);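 further: 0% = growth of vehicle-only control cultures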; details: S. cerevisiae sgs1 mutant, hits give high values
How it was run: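 A genetically defined yeast mutant is incubated with the test compound, and its growth is compared to that of the same strain given vehicle.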

[10] = NCI Yeast Anticancer Drug Screen. Data for the mlh1 rad18 strain (AID 175); details: S. cerevisiae mlh1 rad18 strain growth inhibition, hits give high values
How it was run: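 Steps: expose repair-defective yeast to compound; measure growth; express inhibition against vehicle-treated controls.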

[11] = NCI Yeast Anticancer Drug Screen. Data for the rad18 strain (AID 177); details: S. cerevisiae rad18 mutant growth inhibition, hits give high values
How it was run: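 Measured value is growth inhibition of a yeast strain bearing a DNA repair alteration, referenced to vehicle-treated cells.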

[12] = NCI Yeast Anticancer Drug Screen. Data for the rad52 strain (AID 147);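 further: 0% = growth of vehicle-treated control cultures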; details: S. cerevisiae rad52 mutant growth inhibition, hits give high values
How it was run: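 Here a repair-compromised yeast strain receives each compound; its growth is then quantified and normalised to vehicle-only controls.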

[13] = NCI Yeast Anticancer Drug Screen. Data for the wt1 strain (AID 149);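 further: 0% = growth of vehicle-treated wt1 cultures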; details: S. cerevisiae wt1 strain (SPY 50644) growth inhibition, hits give high values
How it was run: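 wt1 strain grown with compound or vehicle; inhibition taken from the growth difference.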

[14] = NCI Yeast Anticancer Drug Screen. Data for the mgt1 strain (AID 153); details: S. cerevisiae mgt1 mutant growth inhibition, hits give high values
How it was run: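 Measured: inhibition of mgt1 yeast growth by compound, normalized to vehicle-treated cultures.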

[15] = NCI Yeast Anticancer Drug Screen. Data for the rad50 strain (AID 155);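 further: 0% = growth of vehicle-only cultures of the same strain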; details: S. cerevisiae rad50 strain growth inhibition, hits give high values
How it was run: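 DNA repair mutant yeast, compound exposure, growth read-out; inhibition is taken relative to vehicle.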

[16] = at 5.0 µM (retest, dose inferred, filed as 0.5)
[17] = at 50.0 µM (retest, dose inferred, filed as 5.0)

Measured: growth inhibition

CC1SC2(C(=O)Nc3ccc(Cl)cc32)N(c2ccc(Cl)cc2)C1=O (stereo unspecified)
inactive: [2]; at 1.2 µM -3% | [2]; at 3.7 µM -2% | [2]; at 11.0 µM 10% | [3]; [16] 15% | [3]; [17] 4% | [4]; at 1.2 µM -7% | [4]; at 3.7 µM -7% | [4]; at 11.0 µM 12% | [5]; [16] -1% | [5]; [17] -11% | [6]; at 1.2 µM 3% | [6]; at 3.7 µM 12% | [6]; [16] 28% | [6]; at 11.0 µM 31% | [6]; [17] 9% | [7]; at 1.2 µM -4% | [7]; at 3.7 µM -5% | [7]; at 11.0 µM -3% | [8]; at 1.2 µM -1% | [8]; at 3.7 µM -1% | [8]; at 11.0 µM 12% | [9]; at 1.2 µM -2% | [9]; at 3.7 µM 0% | [9]; at 11.0 µM 12% | [10]; [16] 8% | [10]; [17] -4% | [11]; at 1.2 µM -41% | [11]; at 3.7 µM 11% | [11]; at 11.0 µM 35%
active: [1]; at 100.0 µM 98% | [2]; at 33.0 µM 99% | [2]; at 100.0 µM 99% | [3]; at 50.0 µM 99.8% | [4]; at 33.0 µM 99% | [4]; at 100.0 µM 81% | [5]; at 50.0 µM 99.5% | [6]; at 33.0 µM 95% | [6]; at 50.0 µM 99.5% | [6]; at 100.0 µM 97% | [7]; at 33.0 µM 98% | [7]; at 100.0 µM 98% | [8]; at 33.0 µM 97% | [8]; at 100.0 µM 93% | [9]; at 33.0 µM 98% | [9]; at 100.0 µM 94% | [10]; at 50.0 µM 99.5% | [11]; at 33.0 µM 97% | [11]; at 100.0 µM 81%

O=C(O)c1cc2ccc(Cl)cc2c(O)c1C1=CCCCC1
inactive: [12]; at 1.2 µM 6% | [12]; at 3.7 µM 8% | [12]; at 11.0 µM 26% | [12]; at 33.0 µM 46% | [13]; at 1.2 µM -10% | [13]; at 3.7 µM 2% | [13]; at 11.0 µM 6% | [13]; at 33.0 µM 28% | [14]; at 1.2 µM 7% | [14]; at 3.7 µM -15% | [14]; at 11.0 µM 1% | [14]; at 33.0 µM 42% | [15]; at 1.2 µM -7% | [15]; at 3.7 µM -5% | [15]; [16] 33% | [15]; at 11.0 µM 11% | [15]; at 33.0 µM 36% | [15]; [17] 58% | [1]; at 1.2 µM 22% | [1]; at 3.7 µM 18% | [1]; [16] -1% | [1]; at 11.0 µM 22% | [1]; at 33.0 µM 40% | [1]; [17] 58% | [1]; at 50.0 µM 69.1% | [1]; at 100.0 µM 69% | [2]; at 1.2 µM -6% | [2]; at 3.7 µM -10% | [2]; at 11.0 µM 9% | [2]; at 33.0 µM 30% | [3]; [16] 0% | [4]; at 1.2 µM 17% | [4]; at 3.7 µM -2% | [4]; at 11.0 µM 4% | [4]; at 33.0 µM 40% | [5]; [16] 12% | [5]; [17] 63% | [5]; at 50.0 µM 56.9% | [6]; at 1.2 µM 14% | [6]; at 3.7 µM -8% | [6]; [16] 26% | [6]; at 11.0 µM -5% | [6]; at 33.0 µM 32% | [6]; [17] 64% | [6]; at 50.0 µM 60.4% | [7]; at 1.2 µM 5% | [7]; at 3.7 µM 5% | [7]; at 11.0 µM 23% | [7]; at 33.0 µM 52% | [8]; at 1.2 µM 26% | [8]; at 3.7 µM 24% | [8]; at 11.0 µM 41% | [8]; at 33.0 µM 68% | [9]; at 1.2 µM 23% | [9]; at 3.7 µM 23% | [9]; at 11.0 µM 39% | [9]; at 33.0 µM 65% | [10]; [16] -7% | [10]; at 50.0 µM 62.4% | [11]; at 1.2 µM 22% | [11]; at 3.7 µM 21% | [11]; at 11.0 µM 25% | [11]; at 33.0 µM 52%
active: [12]; at 100.0 µM 78% | [13]; at 100.0 µM 73% | [14]; at 100.0 µM 84% | [15]; at 50.0 µM 74.3% | [15]; at 100.0 µM 76% | [2]; at 100.0 µM 75% | [3]; [17] 76% | [3]; at 50.0 µM 79.8% | [4]; at 100.0 µM 71% | [6]; at 100.0 µM 78% | [7]; at 100.0 µM 87% | [8]; at 100.0 µM 87% | [9]; at 100.0 µM 88% | [10]; [17] 74% | [11]; at 100.0 µM 81%
